Results: the antibiotic and cytotoxicity screens of Wong et al. (2023)
Screen size: about 39,000 compounds; about 3,300 (8.5%) were called active. The entries come from a sample that favours actives as a whole.

Test system: HepG2
Experiment: cytotoxicity call (relative viability < 0.9)
Details: 10 µM

| Compound | cytotoxicity call |
| --- | --- |
| C[C@H](CO)N1C[C@H](C)[C@@H](CN(C)CC2CCCCC2)OCCCC[C@H](C)Oc2ccc(NS(=O)(=O)c3ccc(Cl)cc3)cc2C1=O | inactive |
| C[C@@H]1CN([C@H](C)CO)C(=O)c2cc(NS(=O)(=O)c3ccc(F)cc3)ccc2O[C@@H](C)CCCCO[C@H]1CN(C)S(=O)(=O)c1ccc(Cl)cc1 | inactive |
| CCS(=O)(=O)Nc1ccc2c(c1)C(=O)N(C)[C@@H]1CC[C@H](CC(=O)NCc3ccccc3F)O[C@@H]1CO2 | inactive |
| C[C@@H]1CN([C@@H](C)CO)C(=O)c2cc(NC(=O)Nc3ccc(C(F)(F)F)cc3)ccc2O[C@@H](C)CCCCO[C@@H]1CN(C)S(=O)(=O)c1ccc(F)cc1 | inactive |
| COc1ccc(S(=O)(=O)N2C[C@H](O)COC[C@@H]3O[C@@H](CC(=O)N[C@@H]4CCN(Cc5ccccc5)C4)CC[C@H]32)cc1 | inactive |
| C[C@@H]1C[C@H]1C(=O)O | inactive |
| O=C1O[C@H](c2ccccc2)[C@H](c2ccccc2)N2[C@H]1[C@@H](C(=O)O)[C@]1(C(=O)Nc3ccc(Cl)cc31)[C@H]2c1ccc(F)cc1 | inactive |
| Cc1cc(C(=O)Nc2cccc3c2O[C@@H](CN(C)Cc2ccncc2)[C@@H](C)CN([C@H](C)CO)C3=O)n(C)n1 | inactive |
| Cc1nc(COP(=O)(O)O)cc2c1[O][Mn][O]c1c(cc(COP(=O)(O)O)nc1C)CN(CC(=O)O)CCN(CC(=O)O)C2 | inactive |
| O=c1[nH]cc(N2CCCCC2)c(=O)[nH]1 | inactive |
| C[C@@H]1CN([C@H](C)CO)C(=O)c2c(c3ccccc3n2C)-c2ccccc2CO[C@@H]1CN(C)Cc1cccc2c1OCCCO2 | inactive |
| COc1ccc(CN(C)C[C@H]2OCCCC[C@@H](C)Oc3ccc(NC(=O)Nc4ccccc4)cc3C(=O)N([C@H](C)CO)C[C@@H]2C)cc1 | inactive |
| COc1ccc(CN(C)C[C@H]2Oc3ccc(NC(=O)Nc4ccc(C(F)(F)F)cc4)cc3C(=O)N([C@@H](C)CO)C[C@@H]2C)cc1 | active |
| COc1ccc(NC(=O)N(C)C[C@@H]2OCCCC[C@H](C)Oc3ccc(NS(=O)(=O)c4c(C)noc4C)cc3C(=O)N([C@@H](C)CO)C[C@@H]2C)cc1 | inactive |
| C[C@H](CO)N1C[C@H](C)[C@@H](CN(C)S(=O)(=O)c2cccs2)Oc2ccc(NS(C)(=O)=O)cc2CC1=O | inactive |
| O=C(N[C@@H](c1ccccc1)c1ccc2ccccc2n1)C1CCN(Cc2cccc(C(F)(F)F)c2)CC1 | inactive |
| C[C@@H]1CN([C@@H](C)CO)C(=O)c2cccc(NS(=O)(=O)c3cn(C)cn3)c2O[C@@H]1CN(C)Cc1ccncc1 | inactive |
| Cn1cnc(CCNC(=O)C[C@H]2CC[C@H]3[C@@H](COC[C@H](O)CN3C(=O)C3CC3)O2)c1 | inactive |
| C[C@H]1CN([C@@H](C)CO)C(=O)c2cc(C#CC3CCCCC3)cnc2O[C@@H]1CN(C)C(=O)c1ccncc1 | inactive |
| CC(C)N=c1cc2n(-c3ccc(Cl)cc3)c3ccccc3nc-2cc1Nc1ccc(Cl)cc1 | active |
| COc1ccc(-n2c(C)cc(CN)c2C)cc1 | inactive |
| O=C(C[C@H]1CC[C@@H]2[C@H](COC[C@@H](O)CN2CC2CCOCC2)O1)N1CCOCC1 | inactive |
| C[C@@H]1CCCCO[C@H](CN(C)Cc2ccccc2)[C@@H](C)CN([C@H](C)CO)C(=O)c2cc(NC(=O)Nc3cccc4ccccc34)ccc2O1 | inactive |
| O=C(Nc1ccc2c(c1)[C@@H]1C[C@H](CC(=O)N3CCc4ccccc4C3)O[C@H](CO)[C@@H]1O2)C1CCOCC1 | inactive |
| C=C1CC[C@@H]2C(C)(C)CCC[C@@]2(C)[C@@H]1CC/C(C)=C/C(=O)OC | inactive |
| COCC#Cc1ccc2c(c1)O[C@@H](CN(C)C(=O)c1ccccc1F)[C@@H](C)CN([C@@H](C)CO)S2(=O)=O | inactive |
| O=C(Nc1ccc(Oc2ccc(Cl)cc2)c(Cl)c1)c1cc(I)cc(I)c1O | active |
| C[C@H]1CCCCO[C@@H](CN(C)Cc2ccccc2)[C@@H](C)CN([C@@H](C)CO)C(=O)c2cc(NC(=O)Cc3ccccc3)ccc2O1 | inactive |
| COCC(=O)N(C)C[C@H]1Oc2cc(C#CCN(C)C)ccc2S(=O)(=O)N([C@@H](C)CO)C[C@@H]1C | inactive |
| COc1cc(CN2CCC(C(=O)N[C@@H](c3ccc(F)cc3)c3ccc4ccccc4n3)CC2)cc(OC)c1 | active |
